Experimental data taken from PubChem BioAssay AID504895 (National Center for Advancing Translational Sciences (NCATS), 2011).
Results filed as inconclusive are left out. A call without a number means that no potency is given here. Active and inactive are the calls of the source. Calls come from the whole dose curve; as a rule, active = well fitted curve in the direction sought with a large enough effect; inconclusive = small, poorly fitted or top-dose-only effect, or another doubt; inactive = no such curve, though single readings can be large or run the other way.

Target: Protein phosphatase EYA2 (Homo sapiens) (UniProt O00167)
Sequence (O00167 whole entry, looked up): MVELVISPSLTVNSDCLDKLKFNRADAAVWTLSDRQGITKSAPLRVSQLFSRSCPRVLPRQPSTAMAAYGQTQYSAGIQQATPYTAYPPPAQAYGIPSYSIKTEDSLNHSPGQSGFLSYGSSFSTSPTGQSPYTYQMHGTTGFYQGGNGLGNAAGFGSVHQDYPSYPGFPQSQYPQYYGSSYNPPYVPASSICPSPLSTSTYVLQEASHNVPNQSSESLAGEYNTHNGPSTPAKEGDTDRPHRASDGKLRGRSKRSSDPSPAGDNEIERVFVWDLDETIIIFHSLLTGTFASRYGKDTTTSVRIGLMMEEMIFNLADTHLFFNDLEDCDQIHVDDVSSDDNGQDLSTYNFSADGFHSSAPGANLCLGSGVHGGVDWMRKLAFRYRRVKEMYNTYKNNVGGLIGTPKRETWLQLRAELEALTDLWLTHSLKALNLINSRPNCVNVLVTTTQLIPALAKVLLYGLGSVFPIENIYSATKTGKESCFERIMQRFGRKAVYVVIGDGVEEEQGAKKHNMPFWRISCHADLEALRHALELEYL
Experiment: Inhibitors of Eya2ED: Hit Confirmation in Primary Screen
Settings: Recombinant Eya2ED, OMFP fluorescence phosphatase assay; series mostly up to 76.9 µM
Summary of the method: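 Eya2 (dispensed at 0.2 uM) was preincubated 10 min at ambient with compound in 50 mM HEPES pH 7.5, 50 mM NaCl, 5 uM MgCl2, 0.05% BSA, 1 mM DTT. OMFP (dispensed at 50 uM) was then added, and fluorescence (ex 485/em 525 nm) was read after 10 min. Retested as 12-point titrations; EGTA control.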

Row | SMILES | Potency
1 | O=C(C1CCCN(Cc2ccccc2F)C1)N1CCc2ccccc2C1 (stereo unspecified) | inactive
2 | COc1ccc(/C=C(\C#N)C(=O)OCC(=O)N2CC(C)OC(C)C2)cc1 (stereo unspecified) | inactive
3 | COC(=O)c1ccc(Cn2cc([N+](=O)[O-])cn2)cc1 | inactive
4 | CCCC(=O)Nc1cccc(NC(=O)c2ccc3c(c2)OCCO3)c1 | inactive
5 | CCCOc1ccc(C(=O)OCC(=O)c2c(N)n(C)c(=O)n(C)c2=O)cc1OC | inactive
6 | O=C(N/N=C\c1ccc(Sc2ccccn2)o1)c1cccc(Br)c1 | 1.84 µM (active)
7 | CCOc1ccc(NC(=O)COC(=O)CN2CCCCCC2=O)cc1 | inactive
8 | Cc1ccc(S(=O)(=O)NNC(=S)NCCc2ccccc2)cc1 | inactive
9 | CC(C)(C)OC(=O)NCCCCCc1nnc(SCc2ccccc2F)o1 | inactive
10 | CCOC(=O)C1CCCN(Cc2cc(Br)c(OC)cc2OC)C1 (stereo unspecified) | inactive
11 | Cc1ccc(NC(=O)c2sc(N)nc2-c2ccc([N+](=O)[O-])cc2)cc1C | inactive
12 | Cc1ccc(CCNC(=O)c2cc(C)nn2-c2ccccc2)cc1 | inactive
13 | C#CCOCCOCCOCCNc1nc(N2CCN(C(=O)CCCCCCCCCCNC(=O)[C@H](CCCCN)n3cc(C)nn3)CC2)nc(N2CCN(C(=O)CCCCCCCCCCNC(=O)[C@H](CCCN=C(N)N)n3cc(C[C@@H](C)CC)nn3)CC2)n1 | 18.4 µM (active)
14 | Cn1c(CNC(=O)c2ccc(Cl)cc2)nnc1SCC(=O)NC1=NCCS1 | inactive
15 | O=C(NC1CCN(Cc2ccccc2)CC1)c1cccc(S(=O)(=O)Nc2ccc(SC(F)F)cc2)c1 | inactive
16 | CC(C1CC1)N(C(=O)c1ccccc1O)c1ccccc1 (stereo unspecified) | inactive

Row | SMILES | Potency
17 | COc1ccc(-c2noc(CCC(=O)NC3CCCCC3)n2)cc1OC | inactive
18 | O=C(NCCC1CCCCN1S(=O)(=O)c1ccccc1)C(=O)NCc1ccccn1 (stereo unspecified) | inactive
19 | CCOc1ccc(S(=O)(=O)N2CCN(C(=O)c3sccc3C)CC2)cc1 | inactive
20 | O=C(O)/C=C/C(=O)Nc1ccc2nccnc2c1 | inactive
21 | Cc1cccn2c(=O)nc(SCC(=O)NCc3ccc(F)cc3)nc12 | inactive
22 | Cc1nn(-c2nc(-c3ccco3)cc(C(F)(F)F)n2)c(C)c1Cl | inactive
23 | O=C(CN1C(=O)c2ccccc2S1(=O)=O)Nc1cccc(S(=O)(=O)N2CCOCC2)c1 | inactive
24 | CCOc1ccccc1N(CC(=O)Nc1cc(OC)ccc1OC)S(C)(=O)=O | inactive
25 | COc1cccc2[nH]c3c(=O)[nH]cnc3c12 | inactive
26 | O=C(NN=Cc1ccccc1Cl)c1ccc(-n2cnnn2)cc1 | inactive
27 | O=C(C1CCC(=O)N(C2CCCC2)C1)N1CCC(Oc2cccc(F)c2)CC1 (stereo unspecified) | inactive
28 | COC(=O)C(NNc1ccccc1)(NC(=O)c1cccc(F)c1)C(F)(F)F (stereo unspecified) | inactive
29 | Cc1ccc(C(=O)NCc2ccc(Cl)cc2)o1 | inactive
30 | O=C(CC(c1ccccc1)c1ccccc1)Nc1ccc(Cl)cn1 | inactive
31 | COc1cccc(-c2cc(C(F)(F)F)nc(N3CCN(c4ccccc4)CC3)n2)c1 | inactive
